Data as given in PubChem BioAssay (NCATS).
Records with an inconclusive call do not appear. Active and inactive are the calls of the source. Calls follow the shape of the dose curve; as a rule, active = well fitted inhibition curve with a large enough effect; inconclusive = small, poorly fitted or top-dose-only effect; inactive = flat fitted curve, though single readings scatter.

experiment: Primary qHTS for inhibitors of nuclear receptor binding SET domain protein 2 (NSD2) in an isogenic RCH-ACV NSD2 p.E1099K mutant (9B) (AID 1645876); details: RCH-ACV (leukaemia line) NSD2 E1099K (9B) viability, CellTiter-Glo, 72 h; series mostly up to 44.9 µM; activity change, negative = viability loss: at the top concentration; also: nearly all actives have a fitted effect of over 70% in size
% is scaled to controls: 0 for no effect and ±100 for the full control effect; potency is read from the fitted curve at half-maximal effect.

Row | SMILES | outcome | activity change, negative = viability loss | Potency
1 | CC1(C)C[C@H]2C3=CCC4[C@@]5(C)CC[C@H](O[C@H]6O[C@H](C(=O)O)[C@@H](O)[C@H](O)[C@H]6O[C@H]6O[C@H](CO)[C@@H](O)[C@H](O)[C@H]6O[C@@H]6O[C@H](CO)[C@@H](O)[C@H](O)[C@H]6O)[C@](C)(CO)C5CC[C@@]4(C)[C@]3(C)CC[C@@]2(C)[C@H](O[C@@H]2OC[C@H](O)[C@H](OC3O[C@H](CO)[C@@H](O)[C@H](O)[C@H]3O)[C@H]2O)[C@@H]1O (stereo partly drawn) | inactive [at 9.23 µM] | – | –
2 | OCC1=CC[C@@H]2C=CO[C@@H](O[C@@H]3O[C@H](CO)[C@@H](O)[C@H](O)[C@H]3O)[C@H]12 | – | -19.3% (inactive) | –
3 | C=C1C(=O)OC2CC(C)=C(C(C)CCCO[C@@H]3O[C@H](CO)[C@@H](O)[C@H](O)[C@H]3O)C(O)C12 (stereo partly drawn) | inactive [at 17.3 µM] | – | –
4 | COc1ccc(C[C@H](N)C(=O)N[C@H]2[C@@H](O)[C@H](n3cnc4c(N(C)C)ncnc43)O[C@@H]2CO)cc1 | – | – | 409 nM (active)
5 | NC(=O)c1cccc(-c2cc(O)cc(OC(=O)NC3CCCCC3)c2)c1 | – | -22.6% [at 17.3 µM] (inactive) | –
6 | COC1CC(=O)CCC(C)OC(=O)CC1O (stereo not drawn) | – | -6.01% (inactive) | –
7 | C[C@@H]1O[C@@H](O[C@H]2[C@H](O[C@H]3[C@H](O[C@H]4CC[C@@]5(CO)C(CC[C@]6(C)C5CC=C5C7CC(C)(C)C[C@@H](O)[C@]7(C)CC[C@]56C)C4(C)C)O[C@H](C(=O)O)[C@@H](O)[C@@H]3O)OC[C@@H](O)[C@@H]2O)[C@H](O)[C@H](O)[C@H]1O (stereo partly drawn) | – | -1.45% [at 9.23 µM] (inactive) | –
8 | CC1CCC2C(C)(C)CC(C)(CO)C2(O)C1C(=O)O (stereo not drawn) | – | -3.41% (inactive) | –
